Measurements: PubChem BioAssay (NCI)
The panel holds about 79,000 compounds, 15% with a hit somewhere; the sample as a whole holds those more often. The source made the active and inactive calls. Rule as the data show it: active = growth inhibition above about 70%; inactive = the rest.

Columns and labels:
[1] = NCI Yeast Anticancer Drug Screen. Data for the wt2 strain (AID 169);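 also: 0% = growth of vehicle-treated yeast cultures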; conditions: S. cerevisiae wt2 strain growth inhibition, hits give high values
Procedure, shortened: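 This strain belongs to a panel of yeast strains with defined genetic alterations in DNA damage repair or cell cycle control. Compounds are applied, and growth inhibition is measured against vehicle-treated cultures.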

[2] = NCI Yeast Anticancer Drug Screen. Data for the mlh1 strain (AID 171);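 also: 0% = growth of vehicle-treated control cultures of the same strain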; conditions: S. cerevisiae mlh1 strain growth inhibition, hits give high values
Procedure, shortened: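 Growth of the mutant yeast strain after compound exposure, expressed as inhibition relative to vehicle-only controls.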

[3] = NCI Yeast Anticancer Drug Screen. Data for the sgs1 strain (AID 173);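 also: 0% = growth of vehicle-only control cultures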; conditions: S. cerevisiae sgs1 mutant, hits give high values
Procedure, shortened: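 Growth of a yeast strain bearing a defined genetic alteration is measured after compound treatment. Inhibition is expressed relative to vehicle-only controls.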

[4] = NCI Yeast Anticancer Drug Screen. Data for the mlh1 rad18 strain (AID 175); conditions: S. cerevisiae mlh1 rad18 strain growth inhibition, hits give high values
Procedure, shortened: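 Read-out is yeast growth inhibition, calculated against vehicle-only controls. The compound was applied to a strain engineered with DNA damage repair alterations.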

[5] = NCI Yeast Anticancer Drug Screen. Data for the rad18 strain (AID 177); conditions: S. cerevisiae rad18 mutant growth inhibition, hits give high values
Procedure, shortened: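 Growth of the mutant yeast strain after compound exposure, normalised to vehicle-only cultures.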

[6] = NCI Yeast Anticancer Drug Screen. Data for the rad52 strain (AID 147);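 also: 0% = growth of vehicle-treated control cultures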; conditions: S. cerevisiae rad52 mutant growth inhibition, hits give high values
Procedure, shortened: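 Compounds are applied to a genetically defined yeast strain lacking normal DNA damage repair, and inhibition of growth is expressed relative to cultures given vehicle only.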

[7] = NCI Yeast Anticancer Drug Screen. Data for the wt1 strain (AID 149);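 also: 0% = growth of vehicle-treated wt1 cultures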; conditions: S. cerevisiae wt1 strain (SPY 50644) growth inhibition, hits give high values
Procedure, shortened: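 Readout: yeast growth inhibition, normalised to vehicle controls, in the wt1 strain exposed to test compounds.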

[8] = NCI Yeast Anticancer Drug Screen. Data for the rad50EPP+ strain (AID 151);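 also: 0% = growth of vehicle-treated control cultures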; conditions: S. cerevisiae rad50 mutant strain, hits give high values
Procedure, shortened: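 Compounds were applied to the rad50EPP+ yeast strain, which bears a defined DNA repair alteration, and growth inhibition was determined relative to vehicle-treated cultures.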

[9] = NCI Yeast Anticancer Drug Screen. Data for the mgt1 strain (AID 153); conditions: S. cerevisiae mgt1 mutant growth inhibition, hits give high values
Procedure, shortened: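 Strain: mgt1 yeast, one of a set carrying defined DNA damage repair or cell cycle control alterations. Compound-treated growth compared with vehicle.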

[10] = NCI Yeast Anticancer Drug Screen. Data for the rad50 strain (AID 155);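 also: 0% = growth of vehicle-only cultures of the same strain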; conditions: S. cerevisiae rad50 strain growth inhibition, hits give high values
Procedure, shortened: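 Compounds were tested on a yeast strain with an engineered DNA damage repair alteration; the reported value is growth inhibition normalised to vehicle treatment.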

[11] = NCI Yeast Anticancer Drug Screen. Data for the mec2-1 strain (AID 157); conditions: S. cerevisiae mec2-1 strain, hits give high values
Procedure, shortened: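 Strain: mec2-1 (DNA repair/cell cycle alteration). Compound exposure, then growth measured; inhibition expressed relative to vehicle.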

[12] = NCI Yeast Anticancer Drug Screen. Data for the rad14 strain (AID 159);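 also: 0% = growth of vehicle-treated control cultures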; conditions: S. cerevisiae rad14 strain growth inhibition, hits give high values
Procedure, shortened: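 Compound-treated yeast with a defined DNA-repair lesion; growth inhibition normalised to vehicle-treated cultures.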

[13] = NCI Yeast Anticancer Drug Screen. Data for the sgs1 mgt1 strain (AID 161);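 also: 0% = growth of cultures given vehicle only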; conditions: S. cerevisiae sgs1 mgt1 strain, hits give high values
Procedure, shortened: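 Read-out: growth inhibition vs vehicle controls. Cells: mutant yeast strain deficient in DNA damage repair.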

[14] = NCI Yeast Anticancer Drug Screen. Data for the CLN2oe strain (AID 163);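 also: 0% = growth of vehicle-only control cultures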; conditions: S. cerevisiae CLN2oe strain, hits give high values
Procedure, shortened: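 Growth of a genetically modified yeast strain is measured after compound exposure and compared with cultures given vehicle alone.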

[15] = NCI Yeast Anticancer Drug Screen. Data for the cln2 rad14 strain (AID 165);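 also: 0% = growth equal to vehicle treated cultures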; conditions: S. cerevisiae cln2 rad14 strain, hits give high values
Procedure, shortened: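 Compounds are applied to the cln2 rad14 yeast strain, and growth is then compared with that of vehicle-treated cultures to give inhibition.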

[16] = NCI Yeast Anticancer Drug Screen. Data for the bub3 strain (AID 167); conditions: S. cerevisiae bub3 mutant strain, hits give high values
Procedure, shortened: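 Growth of a checkpoint-deficient yeast mutant is measured after compound exposure. Values represent inhibition relative to vehicle.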

[17] = at 5.0 µM (retest, dose inferred, filed as 0.5)
[18] = at 50.0 µM (retest, dose inferred, filed as 5.0)

Measured: growth inhibition

CCC(=O)Nc1ccc(N=NN(C)C)cc1
inactive: [1]; at 1.2 µM 0% | [1]; at 3.7 µM 2% | [1]; at 11.0 µM 6% | [2]; at 1.2 µM -13% | [2]; at 3.7 µM -10% | [2]; at 11.0 µM -10% | [2]; at 33.0 µM 19% | [3]; at 1.2 µM -13% | [3]; at 3.7 µM -8% | [3]; at 11.0 µM 2% | [3]; at 33.0 µM 46% | [4]; [17] -150% | [4]; [18] 9% | [4]; at 50.0 µM 50.2% | [5]; at 1.2 µM -8% | [5]; at 3.7 µM -10% | [5]; at 11.0 µM -9% | [5]; at 33.0 µM 69%
active: [1]; at 33.0 µM 73% | [1]; at 100.0 µM 100% | [2]; at 100.0 µM 99% | [3]; at 100.0 µM 99% | [5]; at 100.0 µM 99%

COc1cc2c(cc1OC)[C@@H](Nc1ccc(C#N)cc1)C1COC(=O)[C@@H]1C2c1cc(OC)c(O)c(OC)c1 (stereo partly specified)
active: [6]; at 11.0 µM 81% | [6]; at 33.0 µM 91% | [6]; at 100.0 µM 93% | [7]; at 100.0 µM 79% | [9]; at 100.0 µM 83% | [10]; at 3.7 µM 70% | [10]; [17] 88% | [10]; at 11.0 µM 90% | [10]; at 33.0 µM 93% | [10]; [18] 97% | [10]; at 50.0 µM 88% | [10]; at 100.0 µM 95% | [11]; at 33.0 µM 70% | [11]; [18] 98% | [11]; at 50.0 µM 91.5% | [11]; at 100.0 µM 91% | [12]; at 100.0 µM 81% | [13]; [18] 96% | [13]; at 50.0 µM 88% | [14]; at 100.0 µM 84% | [15]; [18] 91% | [15]; at 50.0 µM 82% | [16]; [18] 95% | [16]; at 50.0 µM 89.2% | [16]; at 100.0 µM 78% | [1]; at 33.0 µM 90% | [1]; at 100.0 µM 93% | [2]; at 100.0 µM 81% | [3]; at 100.0 µM 85% | [4]; [18] 94% | [4]; at 50.0 µM 86.7% | [5]; at 100.0 µM 84%
inactive: [6]; at 1.2 µM 14% | [6]; at 3.7 µM 52% | [7]; at 1.2 µM -34% | [7]; at 3.7 µM -33% | [7]; at 11.0 µM -9% | [7]; at 33.0 µM 6% | [8]; at 1.2 µM -15% | [8]; at 3.7 µM -11% | [8]; at 11.0 µM -1% | [8]; at 33.0 µM 6% | [8]; at 100.0 µM 20% | [9]; at 1.2 µM -17% | [9]; at 3.7 µM -19% | [9]; at 11.0 µM 12% | [9]; at 33.0 µM 20% | [10]; at 1.2 µM 24% | [11]; at 1.2 µM -22% | [11]; at 3.7 µM 5% | [11]; [17] 11% | [11]; at 11.0 µM 15% | [12]; at 1.2 µM -12% | [12]; at 3.7 µM -8% | [12]; at 11.0 µM 0% | [12]; at 33.0 µM 22% | [13]; [17] 17% | [14]; at 1.2 µM -5% | [14]; at 3.7 µM 19% | [14]; at 11.0 µM 11% | [14]; at 33.0 µM 38% | [15]; [17] 7% | [16]; at 1.2 µM -32% | [16]; at 3.7 µM -13% | [16]; [17] -54% | [16]; at 11.0 µM -22% | [16]; at 33.0 µM 15% | [1]; at 1.2 µM 6% | [1]; at 3.7 µM 17% | [1]; at 11.0 µM 46% | [2]; at 1.2 µM -3% | [2]; at 3.7 µM 9% | [2]; at 11.0 µM 16% | [2]; at 33.0 µM 33% | [3]; at 1.2 µM -20% | [3]; at 3.7 µM -14% | [3]; at 11.0 µM -2% | [3]; at 33.0 µM 39% | [4]; [17] 9% | [5]; at 1.2 µM -30% | [5]; at 3.7 µM -8% | [5]; at 11.0 µM -5% | [5]; at 33.0 µM 13%
